Experimental data: PubChem BioAssay
Inconclusive results are not listed. Activity calls are given as the source filed them. Rule as the data show it, unless noted: active = inhibition above about 80%; inactive = the rest. Peptide text beside a SMILES is read from it.

How the values were obtained:
[1] = tested on: Aerobactin synthetase IucA (Klebsiella pneumoniae); test: IucA aerobactin synthetase inhibitors, biochemical, Tocris library, absorbance (AID 1345561; call rule not given here;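 also: 100% = enzyme without compound and 0% = no enzyme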); conditions: purified IucA enzyme assay, absorbance (OD) read-out; stronger effect = lower value;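 tested at 8 µM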
[2] = protection against mutant huntingtin cytotoxicity, PC12 cells, LDH release (AID 1610); conditions: PC12 mutant huntingtin toxicity, final LDH at 4 uM, stronger effect = lower value
[3] = LFS_MB_1R medulloblastoma cell growth inhibition, synergistic combos for chromothripsis tumors, cisplatin or BGB combos (AID 1671452); conditions: LFS_MB_1R medulloblastoma cells, stronger effect = higher value;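 also: cells exposed for 96 hours before readout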
[4] = CRL2098 osteosarcoma cell growth inhibition, synergistic combos for chromothripsis tumors, BGB or cisplatin IC20 combos (AID 1671454); conditions: CRL2098 osteosarcoma cells, drug combinations, stronger effect = higher value;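 also: cells exposed for 96 h before readout; 0% = vehicle DMSO and 100% = killing by high DMSO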
[5] = HD-MB03 medulloblastoma cell growth inhibition, synergistic combos for chromothripsis tumors, BGB or cisplatin IC20 combos (AID 1671455; in the data active = inhibition above about 83%;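 also: 0% = vehicle DMSO and 100% = high DMSO as cytotoxic control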); conditions: HD-MB03 medulloblastoma cells, stronger effect = higher value
[6] = UWB1.289 ovarian carcinoma cell growth inhibition, synergistic combos for chromothripsis tumors, BGB or cisplatin combos (AID 1671456); conditions: UWB1.289 ovarian carcinoma cells, stronger effect = higher value;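 also: cells exposed to compound for four days; 0% = vehicle DMSO and 100% = killing by high DMSO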
[7] = LFS_MB_2R medulloblastoma cell growth inhibition, synergistic combos for chromothripsis tumors, cisplatin combos (AID 1671457); conditions: LFS_MB_2R medulloblastoma cells, stronger effect = higher value;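 also: cells exposed to compound for four days before readout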
[8] = UWB1.289_BRCA1 ovarian cancer growth, cell-based, BGB or cisplatin combinations (AID 1671459); conditions: UWB1.289 BRCA1 ovarian carcinoma, drug combinations, stronger effect = higher value
[9] = human astrocyte viability loss, single and combined drugs, cytotoxicity control for chromothriptic childhood tumor combination screen, cell-based, BGB or cisplatin IC20 combos (AID 1671460); conditions: Human astrocytes, drug combinations, stronger effect = higher value;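 also: cells exposed to compounds for 96 hours before viability readout; 0% = vehicle and 100% = killing control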
[10] = modifiers of HSF1 nuclear foci, imaging, Selleck Cancer Library (AID 1347162; in the data active = plate-normalised HSF1 focus index below about 0.46); conditions: human cells, at 10 µM; SSMD: measured here: HSF1 foci SSMD mean; cell count: measured here: cell number; plate-normalised HSF1 focus index: stronger effect = lower value
[11] = target: Huntingtin (Homo sapiens) (UniProt P42858); test: inhibitors of mutant Htt aggregation in vitro, dose response, QA1 (AID 1584); conditions: in vitro mutant huntingtin aggregation assay; confirmation test; at 10 µM; stronger effect = lower value
[12] = inhibitors of Cryptococcus chitosan production, flow cytometry, Cibacron Brilliant Red staining (AID 1347148; call rule not given here;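 also: compound exposure lasted three days at 37 degrees C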); conditions: Cryptococcus neoformans chitosan, stronger effect = lower value; at 10 µM unless noted
[13] = enhancers of SMN2 over SMN1 splicing, cell-based, SMN2/SMN1 luciferase reporters (AID 1598; call rule not given here); conditions: SMN2 vs SMN1 luciferase splicing reporter cells, at 10 µM; SMN1 luciferase ratio: measured here: SMN1 luciferase reporter average; SMN2 luciferase ratio: measured here: SMN2 luciferase reporter average, stronger effect = higher value; SMN2/SMN1 luciferase ratio: stronger effect = higher value
[14] = protection of motor neurons from glutamate death, cell-based, TUNEL DNA degradation staining, MNGlu (AID 1594; call rule not given here); conditions: glutamate-induced death, at 1 µM, stronger effect = higher value
[15] = measured here: combination with BGB IC40, at 0.05 µM
[16] = measured here: combination with cisplatin, at 0.5 µM
[17] = measured here: combination with cisplatin, at 5 µM
[18] = measured here: combination with BGB at IC20, at 0.5 µM
[19] = measured here: combination with cisplatin at IC20, at 0.5 µM
[20] = measured here: combo with BGB at IC20, at 0.5 µM
[21] = measured here: combo with cisplatin at IC20, at 0.5 µM
[22] = measured here: inhibition with BGB combination, at 0.05 µM
[23] = measured here: inhibition with cisplatin combination, at 0.05 µM
[24] = BGB combination, concentration series, at 5 µM
[25] = cisplatin combination, concentration series, at 5 µM
[26] = measured here: combo with BGB IC20, at 0.5 µM
[27] = measured here: combo with cisplatin IC20, at 0.5 µM

Chain of Huntingtin (Homo sapiens) (P42858 whole entry, looked up): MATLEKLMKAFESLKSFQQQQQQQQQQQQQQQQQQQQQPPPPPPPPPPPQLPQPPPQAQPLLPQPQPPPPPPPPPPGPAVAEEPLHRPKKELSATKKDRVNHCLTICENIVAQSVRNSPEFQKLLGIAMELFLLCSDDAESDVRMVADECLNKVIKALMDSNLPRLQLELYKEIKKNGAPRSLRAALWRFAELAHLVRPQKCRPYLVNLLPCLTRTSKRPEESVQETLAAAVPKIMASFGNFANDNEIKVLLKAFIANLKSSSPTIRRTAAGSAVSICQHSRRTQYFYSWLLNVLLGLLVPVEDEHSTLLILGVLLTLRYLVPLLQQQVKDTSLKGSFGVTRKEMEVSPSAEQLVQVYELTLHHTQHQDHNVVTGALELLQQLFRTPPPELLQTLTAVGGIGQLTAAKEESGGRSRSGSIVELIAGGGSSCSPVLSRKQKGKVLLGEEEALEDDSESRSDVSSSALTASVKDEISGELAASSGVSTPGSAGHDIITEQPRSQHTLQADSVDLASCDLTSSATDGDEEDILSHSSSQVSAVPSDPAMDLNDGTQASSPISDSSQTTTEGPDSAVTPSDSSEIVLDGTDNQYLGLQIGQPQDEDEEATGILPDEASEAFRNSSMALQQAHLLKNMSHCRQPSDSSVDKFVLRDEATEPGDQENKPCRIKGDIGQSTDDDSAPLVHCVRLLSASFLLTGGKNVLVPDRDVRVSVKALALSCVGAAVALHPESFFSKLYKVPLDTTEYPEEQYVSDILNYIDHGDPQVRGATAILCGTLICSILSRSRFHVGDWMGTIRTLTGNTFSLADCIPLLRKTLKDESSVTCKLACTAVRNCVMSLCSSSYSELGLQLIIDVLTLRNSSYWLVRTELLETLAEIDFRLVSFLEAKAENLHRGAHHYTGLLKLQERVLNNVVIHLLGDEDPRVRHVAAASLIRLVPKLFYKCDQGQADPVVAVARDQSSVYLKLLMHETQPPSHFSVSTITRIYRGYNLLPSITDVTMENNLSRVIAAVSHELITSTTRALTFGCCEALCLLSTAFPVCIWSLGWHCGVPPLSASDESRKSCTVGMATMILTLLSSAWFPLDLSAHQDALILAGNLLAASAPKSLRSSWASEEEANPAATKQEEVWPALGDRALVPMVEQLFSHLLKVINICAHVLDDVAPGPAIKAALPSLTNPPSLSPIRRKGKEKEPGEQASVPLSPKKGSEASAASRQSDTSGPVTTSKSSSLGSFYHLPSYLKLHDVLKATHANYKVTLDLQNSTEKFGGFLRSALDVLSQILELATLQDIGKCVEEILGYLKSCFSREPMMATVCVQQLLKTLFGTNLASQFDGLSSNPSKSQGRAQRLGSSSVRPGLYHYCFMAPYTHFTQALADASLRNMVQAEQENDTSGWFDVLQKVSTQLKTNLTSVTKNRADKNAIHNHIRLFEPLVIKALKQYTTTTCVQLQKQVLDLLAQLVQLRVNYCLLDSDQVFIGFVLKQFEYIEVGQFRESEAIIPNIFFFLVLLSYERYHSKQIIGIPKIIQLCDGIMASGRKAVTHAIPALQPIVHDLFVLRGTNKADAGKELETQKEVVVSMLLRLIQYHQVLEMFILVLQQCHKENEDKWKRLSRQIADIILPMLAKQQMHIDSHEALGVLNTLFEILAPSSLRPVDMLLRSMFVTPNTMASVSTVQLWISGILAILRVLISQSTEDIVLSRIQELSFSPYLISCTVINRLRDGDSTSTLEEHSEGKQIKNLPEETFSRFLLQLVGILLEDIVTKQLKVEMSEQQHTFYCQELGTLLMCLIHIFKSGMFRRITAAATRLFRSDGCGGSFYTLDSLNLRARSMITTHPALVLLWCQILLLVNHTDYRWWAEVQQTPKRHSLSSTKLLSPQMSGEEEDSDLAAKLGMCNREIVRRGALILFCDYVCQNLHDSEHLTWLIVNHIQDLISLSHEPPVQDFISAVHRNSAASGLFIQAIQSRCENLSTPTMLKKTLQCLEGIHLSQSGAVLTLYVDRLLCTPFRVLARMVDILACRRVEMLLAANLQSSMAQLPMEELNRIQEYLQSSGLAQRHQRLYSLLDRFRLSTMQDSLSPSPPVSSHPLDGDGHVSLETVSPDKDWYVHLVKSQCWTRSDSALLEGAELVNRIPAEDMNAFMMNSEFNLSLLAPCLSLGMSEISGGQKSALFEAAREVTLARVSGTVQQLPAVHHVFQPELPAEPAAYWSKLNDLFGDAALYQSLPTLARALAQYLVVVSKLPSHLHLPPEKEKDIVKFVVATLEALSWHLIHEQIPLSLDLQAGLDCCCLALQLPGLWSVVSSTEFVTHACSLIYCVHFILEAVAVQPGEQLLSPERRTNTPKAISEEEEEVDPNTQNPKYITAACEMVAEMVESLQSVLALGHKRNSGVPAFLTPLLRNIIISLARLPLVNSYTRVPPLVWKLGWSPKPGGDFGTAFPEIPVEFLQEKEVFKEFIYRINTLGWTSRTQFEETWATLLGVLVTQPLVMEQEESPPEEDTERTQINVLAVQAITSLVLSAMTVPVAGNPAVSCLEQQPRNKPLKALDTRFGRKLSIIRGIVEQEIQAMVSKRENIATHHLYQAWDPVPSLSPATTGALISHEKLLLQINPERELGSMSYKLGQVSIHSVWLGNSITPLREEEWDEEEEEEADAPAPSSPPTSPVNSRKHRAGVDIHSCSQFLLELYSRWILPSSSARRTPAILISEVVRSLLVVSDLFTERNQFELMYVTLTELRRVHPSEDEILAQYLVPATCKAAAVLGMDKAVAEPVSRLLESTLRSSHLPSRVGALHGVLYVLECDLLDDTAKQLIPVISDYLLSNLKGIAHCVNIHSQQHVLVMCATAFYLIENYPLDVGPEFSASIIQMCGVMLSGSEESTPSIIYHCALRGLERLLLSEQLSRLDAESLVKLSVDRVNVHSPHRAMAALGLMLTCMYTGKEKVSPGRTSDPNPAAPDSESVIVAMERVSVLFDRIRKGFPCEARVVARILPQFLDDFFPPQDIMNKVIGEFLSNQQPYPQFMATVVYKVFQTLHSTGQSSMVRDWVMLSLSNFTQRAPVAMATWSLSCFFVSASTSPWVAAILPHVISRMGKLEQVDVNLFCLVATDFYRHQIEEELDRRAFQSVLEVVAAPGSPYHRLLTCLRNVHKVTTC

## C1CCc2nnnn2CC1
[1]
  remaining activity: 117% (inactive)

## NC(N)=NC(N)=Nc1ccccc1
[1]
  remaining activity: 119% (inactive)

## COc1ccc(-c2coc3cc(O)cc(O)c3c2=O)cc1
[2]
  normalised LDH release: 1.03

## CCn1nc(C(=O)O)c(=O)c2cc3c(cc21)OCO3
[3]; at 0.5 µM
  inhibition: -36.2% (inactive)
[3]; [15]
  inhibition: -30.8%
[3]; [16]
  inhibition: -40.5%
[3]; [17]
  inhibition: 15.7%
[4]; at 0.5 µM
  inhibition: -51.5% (inactive)
[4]; [18]
  inhibition: -50.7%
[4]; [19]
  inhibition: -58%
[5]; at 0.5 µM
  inhibition: -4.61% (inactive)
[5]; [20]
  inhibition: -9.5%
[5]; [21]
  inhibition: -2.73%
[6]; at 0.5 µM
  inhibition: -2.26% (inactive)
[6]; [22]
  inhibition: -31.4%
[6]; [23]
  inhibition: -13.5%
[7]; at 0.5 µM
  inhibition: -9.44% (inactive)
[7]; [16]
  inhibition: -16.5%
[7]; [17]
  inhibition: -17.7%
[8]; [24]
  inhibition: 14%
[8]; at 0.5 µM
  inhibition: -2.39% (inactive)
[8]; [25]
  inhibition: 6.77%
[9]; at 0.5 µM
  inhibition: 10.8% (inactive)
[9]; [26]
  inhibition: 8.46%
[9]; [27]
  inhibition: 10.9%

## O=C(CCc1ccc(O)cc1)c1c(O)cc(O)cc1O
[10]
  SSMD: 2.09
  cell count: 7280
  plate-normalised HSF1 focus index: 1.13 (inactive)

## O=c1c(O)c(-c2ccc(O)c(O)c2)oc2cc(O)ccc12
[3]; at 0.5 µM
  inhibition: -4.27% (inactive)
[3]; [15]
  inhibition: -15.9%
[3]; [16]
  inhibition: -18.5%
[3]; [17]
  inhibition: -12.6%
[4]; at 0.5 µM
  inhibition: 3.92% (inactive)
[4]; [18]
  inhibition: -8.68%
[4]; [19]
  inhibition: 27.9%
[5]; at 0.5 µM
  inhibition: -0.08% (inactive)
[5]; [20]
  inhibition: 1.14%
[5]; [21]
  inhibition: -0.856%
[6]; at 0.5 µM
  inhibition: 3.05% (inactive)
[6]; [22]
  inhibition: 1.82%
[6]; [23]
  inhibition: -4.79%
[7]; at 0.5 µM
  inhibition: 1.64% (inactive)
[7]; [16]
  inhibition: -4.17%
[7]; [17]
  inhibition: -0.986%
[8]; [24]
  inhibition: 14.5%
[8]; at 0.5 µM
  inhibition: 1.05% (inactive)
[8]; [25]
  inhibition: 19.6%
[9]; at 0.5 µM
  inhibition: 10.6% (inactive)
[9]; [26]
  inhibition: 1.09%
[9]; [27]
  inhibition: 26.6%

## O=c1c(O)c(-c2ccc(O)cc2O)oc2cc(O)cc(O)c12
[11]
  aggregation ratio: 0.704

## c1ccc2c(Cc3c[nH]c4ccccc34)c[nH]c2c1
[12]
  fold fluorescence: 4.77 (inactive)

## Cc1cc(O)c2c(c1)C(=O)c1cccc(O)c1C2=O
[10]
  SSMD: 1.91
  cell count: 7380
  plate-normalised HSF1 focus index: 1.07 (inactive)

## COc1ccc2cc1Oc1ccc(cc1)C[C@H]1c3cc(c(OC)cc3CCN1C)Oc1c(OC)c(OC)cc3c1[C@H](C2)N(C)CC3
[12]
  fold fluorescence: 5.71 [at 80.3 µM] (inactive)

## CC(=O)N[C@@H](CC(=O)O)C(=O)N[C@@H](CCC(=O)O)C(=O)O (Ac-Asp-Glu-OH)
[1]
  remaining activity: 82.4% (inactive)

## O=C(/C=C/c1ccc(O)c(O)c1)OCCc1ccccc1
[1]
  remaining activity: 122% (inactive)
[12]
  fold fluorescence: 6.87 [at 175.9 µM] (inactive)

## CN1CCc2cccc3c2C1Cc1ccc(O)c(O)c1-3 (configuration not stated)
[2]
  normalised LDH release: 0.891

## COc1c2ccoc2cc2oc(=O)ccc12
[3]; at 0.5 µM
  inhibition: -1.71% (inactive)
[3]; [15]
  inhibition: -39.8%
[3]; [16]
  inhibition: -31.5%
[3]; [17]
  inhibition: 0.408%
[4]; at 0.5 µM
  inhibition: -46.9% (inactive)
[4]; [18]
  inhibition: -48%
[4]; [19]
  inhibition: -47.5%
[5]; at 0.5 µM
  inhibition: -4.51% (inactive)
[5]; [20]
  inhibition: -4.11%
[5]; [21]
  inhibition: -2.34%
[6]; at 0.5 µM
  inhibition: -2.25% (inactive)
[6]; [22]
  inhibition: -12.4%
[6]; [23]
  inhibition: -7.34%
[7]; at 0.5 µM
  inhibition: -16.1% (inactive)
[7]; [16]
  inhibition: -10.7%
[7]; [17]
  inhibition: 0.771%
[8]; [24]
  inhibition: 5.68%
[8]; at 0.5 µM
  inhibition: -4.34% (inactive)
[8]; [25]
  inhibition: 13.5%
[9]; at 0.5 µM
  inhibition: 1.97% (inactive)
[9]; [26]
  inhibition: -6.42%
[9]; [27]
  inhibition: 7.69%

## Cc1cc(/C=C/c2ccc3cc(N(C)C)ccc3[n+]2C)c(C)n1-c1ccccc1
[11]
  aggregation ratio: 0.715

## CC(C(=O)O)c1ccc(N2Cc3ccccc3C2=O)cc1 (configuration not stated)
[13]
  SMN1 luciferase ratio: 0.71
  SMN2/SMN1 luciferase ratio: 2.02 (active)
  SMN2 luciferase ratio: 1.4

## CN1CCc2c(c3ccccc3n2Cc2ccccc2)C1
[14]
  protection: 49% (active)
[2]
  normalised LDH release: 0.901

## NC(N)=NCCCCN=C(N)N
[14]
  protection: 45% (active)

## C=C1c2c(Cl)ccc(O)c2C(O)=C2C(=O)[C@]3(O)C(O)=C(C(N)=O)C(=O)[C@@H](N(C)C)[C@@H]3[C@@H](O)[C@H]12
[11]
  aggregation ratio: 0.703

## CC(C)Cn1c(=O)n(C)c(=O)c2[nH]cnc21
[12]
  fold fluorescence: 4.08 [at 225 µM] (inactive)

## COc1cc2ccc(=O)oc2cc1O
[2]
  normalised LDH release: 0.874
